As a reminder, the inhibition is the change of the read-out against control, counted positive when it falls.

Assay [1] can be described thus: antimalarial activity against Dd2 strain (AID 2302;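 active means growth inhibition above 50% at the single 2 µM test dose, taken to imply half-maximal potency below 2 µM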;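 further: 0% = DMSO untreated growth and 100% = chloroquine plus artemisinin killed control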). The conditions noted are these: P. falciparum Dd2 in RBCs, LDH growth readout, 72 h; at 2 µM; stronger effect = higher value.
Assay [2] can be described thus: human hepatoma cell viability loss – ATP luminescence, cytotoxicity control for P. falciparum antimalarial project, primary screen (AID 2303;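 active means inhibition above 50%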;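 further: 0% = DMSO wells and 100% = digitonin-killed cells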). The conditions noted are these: HepG2 viability, 24-48 h, at 10 µM, stronger effect = higher value.
The target of assay [3] is L-lactate dehydrogenase (Plasmodium falciparum (isolate CDC / Honduras)) (UniProt Q27743). Nature of the assay: PfLDH activity inhibition – cell lysate, 3D7 strain, counter-screen for P. falciparum growth inhibition project (AID 2304).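 Further: 0% = vehicle and 100% = reference inhibitor.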 To be noted: P. falciparum 3D7 crude extract, LDH APAD/NBT absorbance; at 2 µM; stronger effect = higher value.
Sequence of L-lactate dehydrogenase (Plasmodium falciparum (isolate CDC / Honduras)) (Q27743 whole entry, looked up): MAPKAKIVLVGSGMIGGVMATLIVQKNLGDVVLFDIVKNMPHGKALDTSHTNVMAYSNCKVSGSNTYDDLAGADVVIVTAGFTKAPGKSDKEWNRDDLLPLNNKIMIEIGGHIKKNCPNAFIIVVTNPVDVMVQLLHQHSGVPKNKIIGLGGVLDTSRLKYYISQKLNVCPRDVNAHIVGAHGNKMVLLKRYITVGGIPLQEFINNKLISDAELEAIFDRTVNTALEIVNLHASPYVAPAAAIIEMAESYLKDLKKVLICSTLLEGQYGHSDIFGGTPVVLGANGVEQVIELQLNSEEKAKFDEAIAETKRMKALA
Assay [4] can be described thus: inhibition of 3D7 malaria parasite growth – strain 3D7 (AID 2306).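 Further: 0% = DMSO wells and 100% = chloroquine plus artemisinin control wells.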 The conditions noted are these: P. falciparum 3D7 erythrocytic growth, LDH absorbance, 72 h; at 2 µM; stronger effect = higher value.
Assay [5] addresses Calcium-dependent protein kinase 1 (Plasmodium falciparum (isolate 3D7)) (UniProt P62344). Nature of the assay: PfCDPK1 kinase inhibitors, biochemical, TCAMS library (AID 1159585; cut-off not given, nearly all actives have IC50 up to about 0.98 µM;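 further: inhibitors leave more ATP so luminescence rises with inhibition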). The conditions noted are these: recombinant PfCDPK1, Kinase-Glo ATP depletion luminescence. In general terms: Kinase-Glo reads ATP consumption through a luciferase reaction.
Assay [6] concerns the target Plasmodium falciparum protein kinase 6 (PK6, PF3D7_1337100) (UniProt Q8IDW1). Nature of the assay: PfPK6 kinase inhibitors, biochemical, TCAMS library (AID 1159586). The conditions noted are these: recombinant PfPK6, Kinase-Glo ATP depletion luminescence.
For assay [7], the target named is Protein kinase 7 (PK7), Plasmodium falciparum 3D7 (PF3D7_0213400) (UniProt Q7YTF7). Nature of the assay: inhibition of Plasmodium PK7 catalytic activity – biochemical, TCAMS antimalarial set, Kinase-Glo luminescence (AID 1159587). The conditions noted are these: recombinant PfPK7, Kinase-Glo ATP depletion luminescence.
Sequence of Protein kinase 7 (PK7), Plasmodium falciparum 3D7 (PF3D7_0213400) (Q7YTF7 1-343): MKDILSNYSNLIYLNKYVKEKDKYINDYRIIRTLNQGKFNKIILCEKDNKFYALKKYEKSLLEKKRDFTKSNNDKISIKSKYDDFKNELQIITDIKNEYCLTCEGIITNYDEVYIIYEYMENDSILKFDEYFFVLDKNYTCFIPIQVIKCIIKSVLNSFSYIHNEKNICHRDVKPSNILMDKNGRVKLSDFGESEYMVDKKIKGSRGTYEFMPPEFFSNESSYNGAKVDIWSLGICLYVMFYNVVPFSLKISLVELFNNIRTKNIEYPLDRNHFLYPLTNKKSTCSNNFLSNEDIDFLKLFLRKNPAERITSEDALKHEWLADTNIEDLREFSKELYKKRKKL
Assay [8] addresses Calcium-dependent protein kinase 4 (Plasmodium falciparum (isolate 3D7)) (UniProt Q8IBS5). Nature of the assay: PfCDPK4 kinase inhibitors, biochemical, TCAMS library (AID 1159588; cut-off not given, nearly all actives have IC50 up to about 0.91 µM). The conditions noted are these: recombinant PfCDPK4, Kinase-Glo ATP depletion luminescence.

Unmarked numbers belong to inactive results. For some of these results: Measured potencies and affinities stand elsewhere. Active and inactive are the calls of the source. Unless noted, how the calls were made is not given here.

Sequence of Calcium-dependent protein kinase 1 (Plasmodium falciparum (isolate 3D7)) (P62344 whole entry, looked up): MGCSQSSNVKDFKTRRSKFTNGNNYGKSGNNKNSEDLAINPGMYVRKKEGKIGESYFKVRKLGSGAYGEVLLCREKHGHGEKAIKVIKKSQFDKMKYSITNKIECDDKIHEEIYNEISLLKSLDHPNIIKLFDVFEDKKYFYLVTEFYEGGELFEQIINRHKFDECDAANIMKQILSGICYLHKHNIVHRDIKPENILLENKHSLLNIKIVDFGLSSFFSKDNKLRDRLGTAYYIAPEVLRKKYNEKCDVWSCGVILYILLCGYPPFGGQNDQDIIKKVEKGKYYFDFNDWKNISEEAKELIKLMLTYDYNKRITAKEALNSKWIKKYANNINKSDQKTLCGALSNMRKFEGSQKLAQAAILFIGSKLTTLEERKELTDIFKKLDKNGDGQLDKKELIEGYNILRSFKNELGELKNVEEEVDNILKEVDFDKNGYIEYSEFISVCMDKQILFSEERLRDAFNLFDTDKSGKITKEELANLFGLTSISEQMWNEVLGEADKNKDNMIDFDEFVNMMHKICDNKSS
Sequence of Plasmodium falciparum protein kinase 6 (PK6, PF3D7_1337100) (Q8IDW1 1-305): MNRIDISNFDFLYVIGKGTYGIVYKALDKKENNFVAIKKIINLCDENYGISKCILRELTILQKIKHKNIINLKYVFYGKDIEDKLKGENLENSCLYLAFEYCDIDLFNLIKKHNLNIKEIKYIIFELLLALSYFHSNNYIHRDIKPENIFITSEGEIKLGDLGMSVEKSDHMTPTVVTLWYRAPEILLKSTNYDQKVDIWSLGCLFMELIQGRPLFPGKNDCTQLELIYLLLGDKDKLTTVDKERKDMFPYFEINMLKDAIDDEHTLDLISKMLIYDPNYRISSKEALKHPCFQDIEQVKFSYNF
Sequence of Calcium-dependent protein kinase 4 (Plasmodium falciparum (isolate 3D7)) (Q8IBS5 whole entry, looked up): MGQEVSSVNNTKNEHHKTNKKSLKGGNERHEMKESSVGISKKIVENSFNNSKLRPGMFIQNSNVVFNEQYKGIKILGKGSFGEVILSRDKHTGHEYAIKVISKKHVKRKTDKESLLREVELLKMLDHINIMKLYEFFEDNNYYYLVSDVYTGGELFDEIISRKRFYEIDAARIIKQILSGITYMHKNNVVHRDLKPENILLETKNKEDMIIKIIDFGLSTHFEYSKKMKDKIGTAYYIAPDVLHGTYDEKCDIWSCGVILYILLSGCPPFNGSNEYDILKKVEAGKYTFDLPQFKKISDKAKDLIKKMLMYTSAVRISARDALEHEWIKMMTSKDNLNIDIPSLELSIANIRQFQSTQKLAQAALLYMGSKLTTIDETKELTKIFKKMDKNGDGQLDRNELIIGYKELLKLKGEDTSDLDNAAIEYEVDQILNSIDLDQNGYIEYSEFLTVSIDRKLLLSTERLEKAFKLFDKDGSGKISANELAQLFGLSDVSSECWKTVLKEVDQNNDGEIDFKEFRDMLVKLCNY

For the molecule `Cc1ccc2ccccc2c1CCCON1C(N)=NC(N)=NC1(C)C`, the values for the growth inhibition in assay [1] and in assay [4] were 97% (active) and 95% (active), respectively. Further, the inhibition in assay [2] was 65% (active); in assay [3], 5%. Moreover, the result in assay [5], in assay [6], in assay [7] and in assay [8] was inactive.

Turning to `C[C@@H]1CN(c2cnn(Cc3ccc(NC(=O)Nc4ccc(-c5ccccc5)cc4)cc3)c(=O)c2Cl)C[C@H](C)N1`, the growth inhibition in assay [1] was 46%; in assay [4], 100% (active). For the same molecule, the inhibition was 82% (active) in assay [2] and -3% in assay [3]. For the same molecule, the result in assay [5], in assay [6], in assay [7] and in assay [8] was inactive.

Turning to `Cc1nc2ccc3ccc(CNc4ccc(C#N)cc4)cc3c2c(=O)[nH]1`, the growth inhibition in assay [1] was 56% (active); in assay [4], 84% (active). Besides, the inhibition in assay [2] is 55% (active); in assay [3], 8%. Further, the outcome in assay [5], in assay [6], in assay [7] and in assay [8] was inactive.

With `O=C(CNCC1CCCCC1)Nc1cc(C(F)(F)F)ccc1Cl`, the growth inhibition is 67% (active) in assay [1] and 86% (active) in assay [4]. The values for the inhibition in assay [2] and in assay [3] were 1% and 2%, respectively. Besides, the result in assay [5], in assay [6], in assay [7] and in assay [8] was inactive.

On to `CN(C)CCC1CCN(CCS(=O)(=O)c2cccc(Nc3ccc(-c4cccc(F)c4)cn3)c2)CC1`, for which the results for the growth inhibition in assay [1] and in assay [4] were 59% (active) and 100% (active), respectively. Besides, the inhibition in assay [2] was 94% (active); in assay [3] it was 5%. Also, the outcome in assay [5], in assay [6], in assay [7] and in assay [8] was inactive.

Take `C=CCn1c(Sc2ccc(C#N)c([N+](=O)[O-])c2)nnc1-c1ccc(OC)cc1`: the growth inhibition is 74% (active) in assay [1] and 96% (active) in assay [4]. The inhibition is -5% in assay [2] and 0% in assay [3]. Moreover, the result in assay [5], in assay [6], in assay [7] and in assay [8] was inactive.

As to `COc1cc(C2NCC3(CCOCC3)c3cc4c(cc32)OCCO4)cc(OC)c1OC` (stereo not given), the results for the growth inhibition in assay [1] and in assay [4] were 2% and 95% (active), respectively. The inhibition in assay [2] was 24%; in assay [3], -5%. For the same molecule, the result in assay [5], in assay [6], in assay [7] and in assay [8] was inactive.

`Cc1ccc(Oc2ncccc2C(=O)Nc2cccc3cccnc23)c(C)c1`: the growth inhibition was 76% (active) in assay [1] and 99% (active) in assay [4]. Besides, the figures for the inhibition in assay [2] and in assay [3] were -13% and 0%, respectively. In addition, the result in assay [5], in assay [6], in assay [7] and in assay [8] was inactive.

Regarding `COc1ccc(Br)cc1/C=C/C(=O)Nc1cccc(C2CCN(C)CC2)c1`, the growth inhibition in assay [1] was 37%; in assay [4], 95% (active). The inhibition in assay [2] is 44%; in assay [3] it was -2%. For the same molecule, the outcome in assay [5], in assay [6], in assay [7] and in assay [8] was inactive.

In the case of `CN(C)CCCNc1ncnc2c1[nH]c1ccc(Br)cc12`, the growth inhibition was 19% in assay [1] and 100% (active) in assay [4]. Moreover, the inhibition in assay [2] and in assay [3] was 3% each time. Besides, the outcome in assay [5], in assay [6], in assay [7] and in assay [8] was inactive.

As to `CC1(C)N=C(N)N=C(N)N1OCCCOc1cc(Cl)c(Cl)cc1Cl`, the growth inhibition in assay [1] and in assay [4] was 95% (active) throughout. The inhibition is 60% (active) in assay [2] and -1% in assay [3]. In addition, the outcome in assay [5], in assay [6], in assay [7] and in assay [8] was inactive.

For the molecule `Cc1noc(-c2ccccc2)c1CN1CCCC2(CC(C(=O)NCc3cccc(F)c3F)=NO2)C1` (stereo not given), the growth inhibition in assay [1] is 28%; in assay [4], 85% (active). In addition, the inhibition in assay [2] and in assay [3] was -1% each time. The result in assay [5], in assay [6], in assay [7] and in assay [8] was inactive.

As for `Cc1nc(-c2cccc3c(NC(=O)Nc4ccc5nccc(N6CCN(C)CC6)c5c4)cccc23)no1`, the growth inhibition in assay [1] was 84% (active); in assay [4], 100% (active). The inhibition in assay [2] is -4%; in assay [3], -2%. For the same molecule, the result in assay [5], in assay [6], in assay [7] and in assay [8] was inactive.

Take `CN(Cc1ccccc1)C1CCCN(c2cc(NC(=O)c3ccc(F)cc3)ccn2)C1` (stereo not given): the growth inhibition was 95% (active) in assay [1] and 93% (active) in assay [4]. Besides, the inhibition is 7% in assay [2] and 0% in assay [3]. Further, the outcome in assay [5], in assay [6], in assay [7] and in assay [8] was inactive.

As to `Cc1[nH]c(C)c(-c2ccc(Oc3ccc(F)cc3)cc2)c(=O)c1Cl`, the values for the growth inhibition in assay [1] and in assay [4] were 98% (active) and 99% (active), respectively. Besides, the figures for the inhibition in assay [2] and in assay [3] were 14% and 4%, respectively. The outcome in assay [5], in assay [6], in assay [7] and in assay [8] was inactive.

Turning to `Cc1ccc(CNC(=O)[C@H](CCCN)Nc2nc(Nc3ccccc3)ncc2C)cc1`, the growth inhibition in assay [1] is -4%; in assay [4] it was 97% (active). The inhibition was -1% in assay [2] and -2% in assay [3]. For the same molecule, the outcome in assay [5], in assay [6], in assay [7] and in assay [8] was inactive.

`Oc1ccc(CCNc2nc(NCc3ccccc3-c3ccc(C(F)(F)F)cc3)nc(N3CCCNCC3)n2)cc1`: the growth inhibition in assay [1] was 2%; in assay [4], 95% (active). The inhibition in assay [2] is 12%; in assay [3], 0%. Further, the outcome in assay [5], in assay [6], in assay [7] and in assay [8] was inactive.

Regarding `COc1ccc(Nc2nc(NC3CCN(Cc4ccccc4)CC3)cc(-c3ccncc3)n2)cc1`, the figures for the growth inhibition in assay [1] and in assay [4] were 40% and 88% (active), respectively. Moreover, the inhibition in assay [2] was 26%; in assay [3], 0%. The outcome in assay [5], in assay [6], in assay [7] and in assay [8] was inactive.

In the case of `N#Cc1ccc(N2CCN(Cc3ccc(-c4ccc(-c5nc6ccc(C(F)(F)F)cc6[nH]5)cc4)cc3)CC2)nc1`, the growth inhibition was 90% (active) in assay [1] and 101% (active) in assay [4]. The inhibition in assay [2] is 19%; in assay [3], 4%. The result in assay [5], in assay [6], in assay [7] and in assay [8] was inactive.

As for `Cc1cc(CN2CCCC(OC(c3ccc(F)cc3)c3ccc(F)cc3)C2)ccc1O` (stereo not given), the growth inhibition in assay [1] was 82% (active); in assay [4], 89% (active). The inhibition in assay [2] is 28%; in assay [3], 3%. Besides, the result in assay [5], in assay [6], in assay [7] and in assay [8] was inactive.

These data come from PubChem BioAssay.
